Compound activity: PubChem BioAssay, several laboratories
In the library only some 2.7% were active in any assay of this set; here they are far more common.
HIF-2a inh: blocks HIF-2a reporter activity; 786-0 RCC cells HIF-2a reporter, luciferase luminescence, overnight; inhibition, % at 18.8 µM; 360,000 compounds, 0.72% hits; AID 624352;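 active = inhibition of the luminescence signal of 40% or more relative to plate controls, in a single-dose primary screen at 18.75 µM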
TRPM1 prom inh: inhibitors of MITF-driven TRPM1 promoter in melanoma cells; SK-MEL-5 TRPM1 promoter luciferase, 24 h; inhibition, % at 12.5 µM; 330,000 compounds, 0.83% hits; AID 488899;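 active = mean inhibition across replicates of 60% or more, whatever share of single replicates reaches that level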
Shn3 inh set2: Schnurri-3 reporter inhibition in Clone20 osteoblasts; AID 588674; inhibition, % at 12.5 µM; 360,000 compounds, 0.52% hits; Clone20 osteoblast Shn3 3'UTR firefly luciferase, 24 h;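 active = mean inhibition of at least 75% with every replicate also reaching 75%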;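 also: 0% = median of neutral control wells and 100% = pilot-screen positive control compound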
Peg3 promoter: inhibitors of Peg3 promoter. AID 588405. 360,000 compounds, 1.7% hits. HeLa PEG-Prom luciferase reporter, luminescence, overnight. inhibition, % at 20 µM;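 active = inhibition of at least 50% at 20 µM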
CF NFkB block: inhibitors of cystic fibrosis induced NF-kB; KKLEB NF-kB-GFP reporter, PAF-induced, GFP fluorescence overnight; inhibition, % at 5 µM; 360,000 compounds, 0.86% hits;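 active = at least 50% inhibition at 5 µM, scaled per plate between neutral and stimulator controls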;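 also: PAF is a Pseudomonas aeruginosa culture filtrate used as stimulus; plate controls were PAF-stimulated DMSO wells for no effect and unstimulated DMSO wells for full effect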
KKLEB tox: counter-screen for CF NF-kB inhibitors: cytotoxicity. KKLEB CF airway cells viability, ATPlite luminescence, overnight; stronger effect = lower value; cells stimulated with P. aeruginosa culture filtrate. activity change (cytotoxicity), % at 5 µM. 360,000 compounds, 0.36% hits. AID 602141;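 active = corrected activity change at or below -50% at 5 µM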
CF NFkB inh conf: confirmation of cystic fibrosis induced NF-kB inhibitors. KKLEB CF airway cells, PAF-induced NF-kB-GFP fluorescence, overnight. inhibition, % at 5 µM. 1,300 compounds, 64% hits. shares compounds with CF NFkB block. AID 602472; in the data active = inhibition above about 40%;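 also: stimulus PAF is a Pseudomonas aeruginosa filtrate and not platelet activating factor; plate controls were DMSO wells with stimulus for no effect and unstimulated DMSO wells for full effect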
* = called active by the depositor; x = not tested or not shown.

SMILES | HIF-2a inh | TRPM1 prom inh | Shn3 inh set2 | Peg3 promoter | CF NFkB block | KKLEB tox | CF NFkB inh conf
CCC(=O)O[C@]1(C(=O)CCl)[C@@H](C)C[C@H]2[C@@H]3CCC4=CC(=O)C=C[C@]4(C)[C@@]3(F)[C@@H](O)C[C@@]21C | 24.0 | -29.8 | 3.1 | 1.1 | 77.2* | 16.7 | 17.9
O=C(COC(=O)c1c[nH]c2ccccc12)Nc1ccc([N+](=O)[O-])cc1 | 7.7 | 5.3 | -2.5 | -5.9 | -21.3 | 27.3 | x
CC(=O)OC1(C(C)=O)CCC2C3CC(C(F)(F)F)C4=CC(=O)CCC4(C)C3CCC21C (centres undefined) | 4.5 | 18.9 | 10.7 | -29.1 | 18.9 | -4.9 | x
CC(=O)Oc1ccc(-c2ccc(C(=O)OCC(=O)N(C)CC(=O)Nc3ccccc3Cl)cc2)cc1 | 12.7 | 16.9 | 20.5 | 5.5 | 51.7* | -43.7 | 36.4
O=C(Nc1ccc([N+](=O)[O-])cc1)Nc1ccc(Cl)cc1F | -112.1 | -6.8 | 71.1 | -50.6 | 51.6* | -31.0 | 45.9*
COc1ccccc1-c1cn[nH]c1-c1ccc(OCc2ccccc2)cc1O | 22.9 | 2.7 | 8.1 | 35.1 | 4.8 | 7.8 | x
C=CCOc1c(OC)cc(/C=N/Nc2cccc(C(=O)O)c2)c(Br)c1Br | -199.4 | -52.7 | -30.3 | -141.2 | 62.2* | -36.3 | 67.4*
O=C(Nc1cccnc1)c1sc2cccc(F)c2c1Cl | -304.1 | -65.5 | -119.6 | -240.7 | 52.6* | -9.0 | 53.7*
CC1Cc2ccccc2N1C(=O)CN1C(=O)NC(C)(CCc2ccccc2)C1=O (centres undefined) | 10.9 | -0.2 | 19.2 | 5.5 | 6.0 | 10.6 | x
O=C(Nc1ccc(Cl)cc1)c1nc[nH]c1C(=O)NCCCCNC(=O)c1[nH]cnc1C(=O)Nc1ccc(Cl)cc1 | -11.5 | 17.9 | 10.8 | 80.3* | 79.3* | -12.9 | 102.0*
Cc1ccc(-c2cnc(-c3ccncc3)o2)cc1 | -239.3 | -43.0 | -17.7 | -240.3 | -9.7 | 17.2 | x
O=C(Nc1ccc(F)cc1)Nc1nnc(COc2ccccc2F)s1 | -1.9 | -6.4 | 6.3 | 45.4 | 58.3* | -24.4 | 43.9*
CCOc1ccc2[nH]c3ncccc3c(=O)c2c1 | -84.2 | -4.0 | -15.1 | -27.9 | -35.9 | 24.6 | x
Cc1ccc(S(=O)(=O)Nc2cccc3ncccc23)s1 | 80.5* | 99.6* | 83.8 | 102.6* | 83.3* | 5.0 | 108.5*
CCn1c(SC)nc2cc(S(=O)(=O)N3CCCCC3)ccc21 | 14.6 | 11.2 | 0.3 | -12.4 | 52.5* | -8.4 | 41.2*
CCOc1cc2[nH]c(=S)n(Cc3ccc(C(=O)NCCCN4CCOCC4)cc3)c(=O)c2cc1OCC | 13.6 | 30.5 | 16.9 | -12.0 | 8.2 | 7.8 | x
Cc1nc([N+](=O)[O-])c(Sc2nc3ccc([N+](=O)[O-])cc3[nH]2)n1Cc1ccccc1 | 18.8 | -6.3 | 47.1 | -0.2 | 70.3* | -49.8 | 54.7*
O=C(NN1CCOCC1)c1cc(-c2cccs2)nc2ccccc12 | 8.2 | -6.2 | -9.0 | 5.8 | 4.9 | -0.8 | x
Nc1cccc2c1C(=O)N(C(=O)/C=C/c1cccc(Br)c1)C2=O | 12.3 | 27.5 | -4.2 | 54.1* | 56.2* | 21.9 | -66.9
O=C(Cc1cccc(NC(=O)C2CCN(C(=O)C3CCCC3)CC2)c1)Nc1cccc(C(=O)N2CCOCC2)c1 | 9.7 | -2.8 | -3.3 | -6.1 | 5.5 | 2.0 | x
Cc1cc(N2CCN(c3ccc(C(F)(F)F)cc3[N+](=O)[O-])CC2)c2ccccc2n1 | 17.0 | 9.7 | 52.7 | 10.4 | 4.0 | 1.0 | x
O=C(O)c1ccc(C(=O)C(=O)c2ccccc2)cc1 | 12.4 | -9.7 | 5.0 | -11.2 | 2.5 | 1.3 | x
COc1ccc(-c2cn[nH]c2-c2ccc(OCc3ccccc3F)cc2O)cc1OC | 19.8 | 11.9 | 37.9 | 45.5 | 59.5* | -22.3 | 60.5*
NNC(=O)c1cc2ccccc2cc1NS(=O)(=O)c1ccccc1 | 24.2 | 11.7 | -0.8 | 7.4 | 12.0 | -7.8 | x
CC(=O)C1=C(c2cccc([N+](=O)[O-])c2)N(C(C)=O)n2c(C)nnc2S1 | -121.2 | 0.0 | 18.8 | -88.5 | 51.8* | -39.6 | 22.0
SMILES | HIF-2a inh | TRPM1 prom inh | Shn3 inh set2 | Peg3 promoter | CF NFkB block | KKLEB tox | CF NFkB inh conf
COc1ccc(CN(C)CC(O)COC(c2ccc(OC)cc2)c2ccc(OC)cc2)cc1 (centres undefined) | 9.4 | -17.5 | 1.9 | 37.9 | 14.1 | -8.1 | x
COc1ccc(S(=O)(=O)N(C(C)=O)c2ccc(OC(C)=O)c3ccccc23)cc1[N+](=O)[O-] | 13.7 | 71.5* | 9.7 | 16.9 | 79.4* | -17.1 | 102.2*
CC(C)[N+]1=C2C=CC=CC=C2SC12C([N+](=O)[O-])=CC(=[N+]([O-])[O-])C=C2[N+](=O)[O-] (centres undefined) | -4.3 | 26.3 | -8.3 | -5.7 | -12.6 | -12.2 | x
CN(Cc1ccccc1)c1ncnc(N)c1[N+](=O)[O-] | 11.3 | -25.1 | 16.6 | -4.8 | 66.8* | -8.8 | 60.9*
CCCC(=O)O[C@]1(C(=O)CCl)[C@@H](C)C[C@H]2[C@@H]3CCC4=CC(=O)C=C[C@]4(C)[C@@]3(F)C(=O)C[C@@]21C | 31.4 | -10.6 | 5.2 | -1.5 | 90.6* | -2.6 | 1.8
CN(C)C(CNC(=O)C1CCN(S(=O)(=O)c2cccc(C(F)(F)F)c2)CC1)c1ccccc1 (centres undefined) | -3.2 | -7.2 | 9.2 | 0.7 | -6.9 | -1.1 | x
Cc1cccc(C)c1-n1nnnc1C(c1ccnc2ccccc12)N1CCN(C(=O)OC(C)(C)C)CC1 (centres undefined) | 24.9 | x | x | x | x | x | x
CCC(=O)N1CCC1(C)C(=O)Nc1ccc2scnc2c1 (centres undefined) | -72.6 | x | -5.0 | -36.9 | 14.0 | -15.7 | x
CCCCCCc1cc2cc(S(=O)(=O)c3ccc(F)cc3)c(=O)oc2cc1O | 5.0 | -9.9 | 2.8 | 42.7 | 51.2* | -36.2 | 77.7*
O=C1OC(c2cc(Br)c(O)c(Br)c2)c2ccccc21 (centres undefined) | -1.3 | -0.8 | 14.5 | 7.4 | 7.2 | -2.2 | x
COc1cc(-c2cc(C(=O)Nc3ccc(S(=O)(=O)NCc4ccco4)cc3)c3ccccc3n2)cc(OC)c1OC | 10.8 | 9.7 | -1.5 | 58.5* | 64.5* | 7.9 | 97.7*
C=C1C(=O)O[C@@H]2[C@H]3O[C@]3(C)CC/C=C(\C)CC[C@@H]12 | 19.4 | 32.5 | -21.5 | 49.4 | 69.0* | 23.4 | 77.2*
COc1ccccc1N1CCN(CCCCOc2ccc(C)cc2C)CC1 | 18.7 | 6.9 | 17.6 | 2.7 | 10.2 | 9.2 | x
COc1cc(-c2nnc(NC(=O)CCS(=O)(=O)c3ccc(F)cc3)o2)cc(OC)c1OC | -2.7 | 2.0 | -25.0 | -10.0 | 54.1* | -29.5 | 34.2
Nc1ncnc(Sc2ccc(Cl)cc2)c1[N+](=O)[O-] | -20.1 | -0.1 | -0.7 | -7.3 | 64.0* | -13.4 | 61.8*
